Data published in PubChem BioAssay.
Inconclusive results are not listed. Activity calls are given as the source filed them. Unless noted, no cut-off is given here; in the data, nearly all actives have AC50 up to about 26 µM.

Assays:
[1] = growth inhibition of DIPG glioma cells, dose response, cell-based, SU-DIPG-XVII, MIPE5.0, CellTiter-Glo, qHTS (AID 1347060); details: SU-DIPG-XVII viability, CellTiter-Glo ATP luminescence;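 for AC50: cells exposed to compound for 48 hours before viability readout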
[2] = viability loss in pontine glioma line – cell-based, SU-DIPG-XXV, MIPE5.0, CellTiter-Glo, qHTS, dose response (AID 1347065); details: CellTiter-Glo ATP luminescence;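 note: cells exposed to compound for 48 hours before ATP readout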
[3] = JHH-DIPG-1 glioma cell viability, MIPE5.0 library, CellTiter-Glo luminescence, qHTS (AID 1347067); details: JHH-DIPG-1 glioma viability, CellTiter-Glo ATP luminescence;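 note: cells exposed to compound for 48 hours before readout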
[4] = LFS_MB_P medulloblastoma growth inhibition, cell-based, chromothripsis tumors, cisplatin or BGB combos (AID 1671449; in the data active = inhibition above about 80%;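 note: cells exposed for 96 hours; 0% = vehicle DMSO and 100% = killing by high DMSO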); details: LFS_MB_P medulloblastoma cells
[5] = HDN33 neuroblastoma growth inhibition, cell-based, chromothripsis tumors, cisplatin or BGB combos (AID 1671450; in the data active = inhibition above about 80%;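 note: cells exposed to compound for four days; 0% = vehicle DMSO and 100% = cell killing by high DMSO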); details: HDN33 neuroblastoma cells, stronger effect = higher value
[6] = ICB984 medulloblastoma cell growth inhibition, synergistic combos for chromothripsis tumors, cisplatin or BGB combos (AID 1671451; call rule not given here;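 note: cells exposed for 96 hours before readout; 0% = vehicle DMSO and 100% = killing by high DMSO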); details: ICB984 medulloblastoma cells, drug combinations, stronger effect = higher value
[7] = LFS_MB_1R medulloblastoma cell growth inhibition, synergistic combos for chromothripsis tumors, cisplatin or BGB combos (AID 1671452; in the data active = inhibition above about 80%;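 note: cells exposed for 96 hours before readout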); details: LFS_MB_1R medulloblastoma cells, stronger effect = higher value
[8] = HTB85 osteosarcoma cell growth inhibition, synergistic combos for chromothripsis tumors, BGB or cisplatin IC20 combos (AID 1671453; in the data active = inhibition above about 80%;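 note: cells exposed for 96 hours before readout; 0% = vehicle DMSO and 100% = high DMSO killing control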); details: HTB85 osteosarcoma cells, drug combinations, stronger effect = higher value
[9] = CRL2098 osteosarcoma cell growth inhibition, synergistic combos for chromothripsis tumors, BGB or cisplatin IC20 combos (AID 1671454; in the data active = inhibition above about 80%;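 note: cells exposed for 96 h before readout; 0% = vehicle DMSO and 100% = killing by high DMSO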); details: CRL2098 osteosarcoma cells, drug combinations, stronger effect = higher value
[10] = HD-MB03 medulloblastoma cell growth inhibition, synergistic combos for chromothripsis tumors, BGB or cisplatin IC20 combos (AID 1671455; in the data active = inhibition above about 83%;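 note: 0% = vehicle DMSO and 100% = high DMSO as cytotoxic control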); details: HD-MB03 medulloblastoma cells, stronger effect = higher value
[11] = UWB1.289 ovarian carcinoma cell growth inhibition, synergistic combos for chromothripsis tumors, BGB or cisplatin combos (AID 1671456; in the data active = inhibition above about 80%;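 note: cells exposed to compound for four days; 0% = vehicle DMSO and 100% = killing by high DMSO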); details: UWB1.289 ovarian carcinoma cells, stronger effect = higher value
[12] = LFS_MB_2R medulloblastoma cell growth inhibition, synergistic combos for chromothripsis tumors, cisplatin combos (AID 1671457; in the data active = inhibition above about 80%;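 note: cells exposed to compound for four days before readout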); details: LFS_MB_2R medulloblastoma cells, stronger effect = higher value
[13] = MDA-MB-436 breast carcinoma cell growth inhibition, synergistic combos for chromothripsis tumors, BGB or cisplatin combos (AID 1671458; call rule not given here;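 note: cells exposed for 96 hours; 0% = vehicle DMSO and 100% = killing by high DMSO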); details: MDA-MB-436 breast carcinoma growth inhibition, drug combinations, stronger effect = higher value
[14] = UWB1.289_BRCA1 ovarian cancer growth, cell-based, BGB or cisplatin combinations (AID 1671459; in the data active = inhibition above about 80%); details: UWB1.289 BRCA1 ovarian carcinoma, drug combinations, stronger effect = higher value
[15] = human astrocyte viability loss, single and combined drugs, cytotoxicity control for chromothriptic childhood tumor combination screen, cell-based, BGB or cisplatin IC20 combos (AID 1671460; in the data active = inhibition above about 80%;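 note: cells exposed to compounds for 96 hours before viability readout; 0% = vehicle and 100% = killing control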); details: Human astrocytes, drug combinations, stronger effect = higher value
[16] = growth inhibition of BT084 medulloblastoma cells, cell-based, ICGC_MB145, cisplatin and BGB IC40 combos (AID 1671461; in the data active = inhibition above about 80%;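 note: cells exposed to drugs for 96 hours; 0% = vehicle DMSO and 100% = high DMSO full killing control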); details: drug combinations, stronger effect = higher value
[17] = growth inhibition of RCMB18 medulloblastoma cells, cell-based, cisplatin and BGB IC40 combos (AID 1671462; in the data active = inhibition above about 80%;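 note: cells exposed to compound for four days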); details: stronger effect = higher value
[18] = growth inhibition of CRL1545 osteosarcoma cells, cell-based, cisplatin and BGB IC20 combos (AID 1671464; in the data active = inhibition above about 80%;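 note: cells exposed to compound for 96 hours before readout; 0% = vehicle DMSO and 100% = high DMSO killing control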); details: stronger effect = higher value
[19] = SU-DIPG-XXV glioma cell viability, MIPE5.0 library, qHTS (AID 1347068; cut-off not given, nearly all actives have IC50 up to about 30 µM;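 for IC50: cells exposed to compound for 48 hours before viability readout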)
[20] = sensitizers of A549 cells to miR-34 induction, primary screen, imaging, A549 dox-inducible miR-34, nuclei and caspase counts (AID 1347080;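 active = compounds whose cell count with miR-34 switched on is under 0.7 times the count with it off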); details: A549 miR-34 inducible, Hoechst nuclei count, 48 h
[21] = survival rescue of mitochondrial mutant cells in low glucose, primary screen, MELAS cybrids, Rieske KO mouse fibroblasts, CellTiter-Glo (AID 1508586;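 active = mean z-score across replicates of 1.96 or higher in either the MELAS or the Rieske mutant cell line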;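 note: z relative to plate mean and SD of compound and empty wells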)
[22] = liver-stage malaria parasite growth inhibition, primary screen, cell-based, HepG2, luciferase luminescence, HepG2 viability (AID 624349; in the data active = parasite load remaining mostly below about 12%, no sharp cut-off; inactive = mostly above about 10%;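 note: 100% = mean of DMSO negative control wells on the same plate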); details: P. berghei liver stage in HepG2, luciferase luminescence, concentration not given here; parasite load remaining: stronger effect = lower value; viability: measured here: HepG2 viability without parasites
[23] = measured here: combination with BGB IC40, at 0.05 µM
[24] = measured here: with BGB IC20 combination, at 0.5 µM
[25] = measured here: with cisplatin IC20 combination, at 0.5 µM
[26] = measured here: combination with cisplatin, at 0.5 µM
[27] = measured here: combination with cisplatin, at 5 µM

CN[C@@H]1CN(c2ccc3c(=O)c(C(=O)O)cn(-c4nccs4)c3n2)C[C@H]1OC
AC50 [1]: 0.91 µM (active) | AC50 [2]: 5.74 µM (active) | AC50 [3]: 9.1 µM (active) | inhibition ([4]; at 0.5 µM, stronger effect = higher value): -19.9% (inactive) | inhibition ([4]; measured here: combination with BGB IC20, at 0.005 µM): -32.1% | inhibition ([4]; measured here: combination with BGB IC40, at 0.005 µM): -41.7% | inhibition [4, 23]: -39.5% | inhibition ([4]; measured here: combination with cisplatin, at 0.5 µM, stronger effect = higher value): -37.3% | inhibition ([4]; measured here: combination with cisplatin, at 5 µM, stronger effect = higher value): 59.3% | inhibition ([5]; BGB combo, at 5 µM): 99.1% | inhibition ([5]; at 0.5 µM): 57% (inactive) | inhibition ([5]; cisplatin combo, at 5 µM): 99.4% | inhibition [5, 24]: 48.4% | inhibition [5, 25]: 56.4% | inhibition ([5]; single agent, at 5 µM): 99.6% | inhibition ([6]; BGB IC20 combo, at 0.005 µM): 19.2% | inhibition ([6]; BGB IC40 combo, at 0.005 µM): -11.4% | inhibition ([6]; BGB IC40 combo, at 0.05 µM): 100% | inhibition ([6]; at 0.5 µM): -34.8% (inactive) | inhibition ([6]; cisplatin combo, at 0.05 µM): 100% | inhibition ([6]; cisplatin combo, at 0.5 µM): -31.3% | inhibition ([6]; cisplatin combo, at 5 µM): -34.3% | inhibition ([6]; measured here: 5 uM single agent, at 5 µM): -6.89% | inhibition ([7]; at 0.5 µM): 3.38% (inactive) | inhibition [7, 23]: 4.5% | inhibition [7, 26]: 47.4% | inhibition [7, 27]: 92.8% | inhibition ([8]; at 0.5 µM): 51.4% (inactive) | inhibition ([8]; measured here: with BGB IC20, at 0.5 µM): 49.9% | inhibition ([8]; measured here: with BGB IC20, at 5 µM): 99.2% | inhibition ([8]; measured here: with cisplatin IC20, at 0.5 µM): 42.9% | inhibition ([8]; measured here: with cisplatin IC20, at 5 µM): 99.3% | inhibition ([8]; single agent, at 5 µM): 99.2% | inhibition ([9]; at 0.5 µM): 18.1% (inactive) | inhibition ([9]; measured here: combination with BGB at IC20, at 0.5 µM): 27.9% | inhibition ([9]; measured here: combination with cisplatin at IC20, at 0.5 µM): -2.11% | inhibition ([10]; at 0.5 µM): 72.5% (inactive) | inhibition ([10]; measured here: combo with BGB at IC20, at 0.5 µM): 63.8% | inhibition ([10]; measured here: combo with cisplatin at IC20, at 0.5 µM): 74.4% | inhibition ([11]; at 0.5 µM): 14.7% (inactive) | inhibition ([11]; measured here: inhibition with BGB combination, at 0.05 µM): -25.3% | inhibition ([11]; measured here: inhibition with cisplatin combination, at 0.05 µM): -22.6% | inhibition ([12]; at 0.5 µM): -28.9% (inactive) | inhibition [12, 26]: -26% | inhibition [12, 27]: 34.8% | inhibition ([13]; at 0.5 µM): 25.6% (inactive) | inhibition ([13]; measured here: BGB combination, at 0.5 µM): 14% | inhibition ([13]; measured here: BGB combination, at 5 µM): 70.2% | inhibition ([13]; measured here: cisplatin combination, at 0.5 µM): 8.1% | inhibition ([13]; measured here: cisplatin combination, at 5 µM): 85.8% | inhibition ([14]; BGB combination, concentration series, at 5 µM): 94.6% | inhibition ([14]; at 0.5 µM): 13.7% (inactive) | inhibition ([14]; cisplatin combination, concentration series, at 5 µM): 98.3% | inhibition ([15]; at 0.5 µM): 33.4% (inactive) | inhibition ([15]; measured here: combo with BGB IC20, at 0.5 µM): 29% | inhibition ([15]; measured here: combo with cisplatin IC20, at 0.5 µM): 13.3% | inhibition ([16]; at 0.5 µM): -20% (inactive) | inhibition ([16]; cisplatin combination, at 0.5 µM): -18.3% | inhibition ([16]; cisplatin combination, at 5 µM): 37.6% | inhibition ([16]; measured here: BGB IC40 combination 0.05 uM, at 0.05 µM): -77.9% | inhibition ([16]; single agent, at 5 µM): 101% | inhibition ([17]; at 0.5 µM): -5.3% (inactive) | inhibition ([17]; cisplatin combo, at 5 µM): 84.6% | inhibition ([17]; measured here: BGB IC40 combination, at 0.05 µM): -18.9% | inhibition [17, 26]: 32.1% | inhibition ([17]; single agent, at 5 µM): 87.5% | inhibition ([18]; at 0.5 µM): 17.4% (inactive) | inhibition [18, 24]: 16.9% | inhibition [18, 25]: 16.4% | inhibition ([18]; single agent, at 0.05 µM): 9.09% | inhibition ([18]; single agent, at 5 µM): 99.7%

CCn1c(N)c(C(=O)NC)c(=O)c2ccc(C#CC(C)(O)COC)nc21 (configuration not stated)
AC50 [1]: 20.9 µM (active) | outcome [3]: inactive | outcome [19]: inactive

COCCN1CCN(Cc2ccc(-c3n[nH]c4c3C(=O)c3c(NC(=O)NN5CCOCC5)cccc3-4)cc2)CC1
AC50 [1]: 0.295 µM (active) | AC50 [2]: 0.235 µM (active) | IC50 [19]: 0.263 µM (active)

CCCc1cc(C)[nH]c(=O)c1CNC(=O)c1cc(-c2ccc(N3CCN(C(C)C)CC3)nc2)cc2c1cnn2C(C)C
AC50 [1]: 26.3 µM (active) | AC50 [2]: 20.9 µM (active) | AC50 [3]: 14.8 µM (active) | fold change ([20]; stronger effect = lower value, cell number ratio, induced over uninduced): 0.939 (inactive) | fold change ([20]; measured here: relative caspase fold change +Dox/-Dox): 0.565 | cell count ([20]; measured here: total cells with miR-34 induction, stronger effect = lower value): 6600 | cell count ([20]; measured here: total cells without miR-34 induction): 7030 | z-score ([21]; MELAS cybrid survival, CellTiter-Glo 48 h, stronger effect = higher value): 0.696 (inactive) | z-score ([21]; Rieske KO mouse fibroblast survival, CellTiter-Glo 72 h): -0.809

CC(C)n1cnc2c(NCCCCCCNC(=O)OC(C)(C)C)nc(NCCO)nc21
parasite load remaining [22]: 47.6% (inactive) | viability [22]: 102% | AC50 [1]: 23.5 µM (active) | AC50 [3]: 18.6 µM (active)

CNc1ncc2cc(-c3cc(NC(=O)NCCC(C)(C)C)c(F)cc3C)c(C)nc2n1
outcome [1]: inactive | outcome [19]: inactive

N#Cc1cc2cc(CN3CCC(Nc4ncnc5sc(CC(F)(F)F)cc45)CC3)c(O)cc2n1Cc1cn[nH]c1
AC50 [1]: 29.5 µM (active) | IC50 [19]: 20.9 µM (active)

O=C(Nc1ccnc(NC(=O)C2CC2)c1)c1c(Cl)cccc1Cl
AC50 [1]: 9.34 µM (active) | AC50 [3]: 2.63 µM (active) | IC50 [19]: 7.42 µM (active)

Cc1nc2cccc(N)c2c(=O)n1C1CCC(=O)NC1=O (configuration not stated)
outcome [1]: inactive | outcome [3]: inactive | outcome [19]: inactive

CN(C)CCN1C(=O)c2cccc3cc(NC(N)=O)cc(c23)C1=O
AC50 [1]: 18.6 µM (active) | outcome [19]: inactive
